{"source": "PubChem BioAssay (EPA / NIEHS)", "note": "Several values for one entry are separate records, joined by “and”; a condition that tells them apart may be missing. Identical values can stand only once. A structure can be active in one record and inactive in another. Activity calls are given as the source filed them. The calls were made as follows: active = hit-call score of the fitted dose curve at least 0.9, where 1 is the maximum; inactive = score below 0.9."}
{"target": "Heat shock factor protein 1 (Homo sapiens) (UniProt Q00613)", "sequence (Q00613 whole entry, looked up)": "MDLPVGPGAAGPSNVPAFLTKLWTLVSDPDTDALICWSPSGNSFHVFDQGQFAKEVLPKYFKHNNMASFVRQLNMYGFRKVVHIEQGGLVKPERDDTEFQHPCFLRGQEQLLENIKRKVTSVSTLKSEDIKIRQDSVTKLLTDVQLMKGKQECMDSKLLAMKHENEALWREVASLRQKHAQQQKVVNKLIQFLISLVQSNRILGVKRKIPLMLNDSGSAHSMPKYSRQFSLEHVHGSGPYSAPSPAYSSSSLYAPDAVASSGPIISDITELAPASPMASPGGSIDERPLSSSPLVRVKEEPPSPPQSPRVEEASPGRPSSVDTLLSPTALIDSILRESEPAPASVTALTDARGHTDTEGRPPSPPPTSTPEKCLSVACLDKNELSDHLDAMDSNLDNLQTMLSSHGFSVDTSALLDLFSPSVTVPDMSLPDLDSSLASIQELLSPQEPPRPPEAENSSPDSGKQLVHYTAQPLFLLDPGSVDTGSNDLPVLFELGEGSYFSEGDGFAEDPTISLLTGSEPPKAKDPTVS", "assay": "ATG_HSE_CIS: Attagene CIS-FACTORIAL HepG2 Assay for human Heat Shock Transcription Factor 1 (HSE) (AID 2282953)", "conditions": "HepG2 HSE cis-reporter, Attagene RNA transcription; actives raise or lower the signal", "experimental": "ATG_CIS is a cell-based, multiplexed-readout assay that uses HepG2, a human liver cell line, with measurements taken at 24 hours after chemical dosing in a 24-well plate.ATG_HSE_CIS is one of 52 assay component(s) measured or calculated from the ATG_CIS assay. It is designed to make measurements of mRNA induction, a form of inducible reporter, as detected with fluorescence intensity signals by Reverse transcription polymerase chain reaction (RT-PCR) and Capillary electrophoresis technology.Data from the assay component ATG_HSE_CIS was analyzed into 1 assay endpoint. This assay endpoint, ATG_HSE_CIS, was analyzed with bidirectional fitting relative to DMSO as the negative control and baseline of activity. Using a type of inducible reporter, measures of mRNA for gain or loss-of-signal activity can be used to understand the reporter gene at the transcription factor-level as they relate to the gene HSF1. Furthermore, this assay endpoint can be referred to as a primary readout, because this assay has produced multiple assay endpoints where this one serves a reporter gene function. To generalize the intended target to other relatable targets, this assay endpoint is annotated to the dna binding intended target family, where the subfamily is heat shock protein.\nHuman liver HepG2 cells are transiently transfected with multiple reporter transcription units (MRTUs) in 6-well plates using FuGene 6 reagent (Roche; 3 ml FuGene/1 mg DNA). The MRTU constructs are regulated by a cis-regulating element (promoter). […] A major difference between the CIS and TRANS system is that in CIS activities of endogenous TFs are measured, whereas the TRANS assay evaluates changes in activities of exogenous, chimeric NR-Gal4 proteins. […] At the end of 24 hour incubation, total RNA was isolated using TriZol reagent (Invitrogen). The isolated RNA is then reverse-transcribed using oligo(dT) primer and Mo-MLV reverse transcriptase (Invitrogen) with DNAse I (Ambion) treatment for 30 min. The one-tenth of the produced cDNA was amplified by PCR using Taq DNA polymerase (Invitrogen) and two reporter sequence-specific primers. The PCR products were fluorescently labeled by primer extension with 6-arboxyfluorescein (6-FAM) 5'-labeled reporter sequence-specific primer (2 min at 95 C, 20 s at 68 C and 10 min at 72 C) and these products were digested with 5U of HpaI (New England Biolabs) for 2h at 37 C. The fragments were purified using Qiaquick PCR columns (Qiagen), analyzed on an ABI 3130xL genetic analyzer (Applied Biosystems) with peak positions identified by using a set of X-rhodamine (ROX)-labeled MapMarker1000 molecular weight standards (BioVentures). The raw capillary electrophoresis data was processed using Attagraph software (Attagene)."}
{"smiles": "Cc1cc(Cl)ccc1OCC(=O)O", "outcome": "inactive"}
{"smiles": "CO/C=C(/C(=O)OC)c1ccccc1Oc1cc(Oc2ccccc2C#N)ncn1", "outcome": "inactive", "AC50": "168 µM (active) and 155 µM (active) and 170 µM (active)"}
{"smiles": "CCCCNC(=O)OCC#CI", "AC50": "25.6 µM (active)", "outcome": "inactive"}
{"smiles": "CCc1nn(C)c(C(=O)NCc2ccc(C(C)(C)C)cc2)c1Cl", "outcome": "inactive"}
{"smiles": "CN(C)C(=S)SSC(=S)N(C)C", "outcome": "inactive"}
{"smiles": "O=C(O)c1nc(Cl)ccc1Cl", "outcome": "inactive"}
{"smiles": "CC1=C(C(=O)Nc2ccccc2)SCCO1", "outcome": "inactive"}
{"smiles": "Cc1ccc(-c2c(Cl)nc(C#N)n2S(=O)(=O)N(C)C)cc1", "outcome": "inactive"}
{"smiles": "CCNc1nc(Cl)nc(NCC)n1", "outcome": "inactive"}
{"smiles": "COC(=O)c1ccccc1C(=O)OC", "outcome": "inactive"}
{"smiles": "COc1nc(C)nc(NC(=O)NS(=O)(=O)c2ccccc2Cl)n1", "outcome": "inactive"}
{"smiles": "CCCCOC(=O)c1ccccc1C(=O)OCCCC", "outcome": "inactive"}
{"smiles": "COP(=S)(OC)Oc1nc(Cl)c(Cl)cc1Cl", "outcome": "inactive"}
{"smiles": "CC(C)C1(C)N=C(c2nc3ccccc3cc2C(=O)O)NC1=O", "note": "(stereo not given)", "outcome": "inactive"}
{"smiles": "C=CCC1=C(C)C(OC(=O)C2C(C=C(C)C)C2(C)C)CC1=O", "note": "(stereo not given)", "AC50": "74.8 µM (active) [middle of 6 runs]"}
{"smiles": "CC(C)(C)c1ccc(CSc2cnn(C(C)(C)C)c(=O)c2Cl)cc1", "AC50": "21.8 µM (active)"}
{"smiles": "O=C(O)COc1nc(Cl)c(Cl)cc1Cl", "outcome": "inactive"}
{"smiles": "Cc1c(F)c(F)c(COC(=O)C2C(/C=C(\\Cl)C(F)(F)F)C2(C)C)c(F)c1F", "note": "(stereo not given)", "outcome": "inactive"}
{"smiles": "CCNc1nc(Cl)nc(NC(C)C)n1", "outcome": "inactive"}
{"smiles": "COC(=O)C(C)Oc1ccc(Oc2ccc(Cl)cc2Cl)cc1", "note": "(stereo not given)", "outcome": "inactive"}
{"smiles": "CCOC(=O)C(Cl)Cc1cc(-n2nc(C)n(C(F)F)c2=O)c(F)cc1Cl", "note": "(stereo not given)", "outcome": "inactive"}
{"smiles": "COC(=O)N(OC)c1ccccc1COc1ccn(-c2ccc(Cl)cc2)n1", "outcome": "inactive"}
{"smiles": "C=CC1(C)OC(=O)N(c2cc(Cl)cc(Cl)c2)C1=O", "note": "(stereo not given)", "outcome": "inactive"}
{"smiles": "CNC(=S)S", "AC50": "83 µM (active)", "outcome": "inactive"}
{"smiles": "Oc1ccccc1-c1ccccc1", "AC50": "189 µM (active)", "outcome": "inactive"}
{"smiles": "CC(C)Oc1cc(-n2nc(C(C)(C)C)oc2=O)c(Cl)cc1Cl", "AC50": "50 µM (active)"}
{"smiles": "OC(c1ccc(Cl)cc1)(c1cncnc1)c1ccccc1Cl", "note": "(stereo not given)", "outcome": "inactive", "AC50": "69 µM (active)"}
{"smiles": "COc1ccc(C(c2ccc(OC)cc2)C(Cl)(Cl)Cl)cc1", "outcome": "inactive"}
{"smiles": "CCCC1COC(Cn2cncn2)(c2ccc(Cl)cc2Cl)O1", "note": "(stereo not given)", "outcome": "inactive"}
{"smiles": "C=CCC1=C(C)[C@@H](OC(=O)[C@@H]2[C@@H](C=C(C)C)C2(C)C)CC1=O", "outcome": "inactive"}
{"smiles": "CS/C(C)=N/OC(=O)N(C)SN(C)C(=O)O/N=C(\\C)SC", "outcome": "inactive"}
{"smiles": "CCOP(=S)(OCC)SCn1c(=O)oc2cc(Cl)ccc21", "AC50": "78.7 µM (active)"}
{"smiles": "O=C(Nc1ccccc1)Nc1ccnc(Cl)c1", "outcome": "inactive"}
{"smiles": "CCCCNC(=O)n1c(NC(=O)OC)nc2ccccc21", "outcome": "inactive"}
{"smiles": "COc1nc(NC(C)C)nc(NC(C)C)n1", "outcome": "inactive"}
